Screening data from PubChem.
Compounds with a hit are over-represented: about 4% of the library has one in this group of screens.
GDH-TPI counter-1 = counter-screen for M. tuberculosis FBA inhibitors: GDH-TPI coupled enzymes; GDH-TPI coupled enzyme counterscreen, NADH absorbance; inhibition, % at 4.8 µM; 360,000 tested, 1.2% active; AID 588335
FBA Mtb inh = inhibits M. tuberculosis FBA enzyme; P9WQA3; purified M. tuberculosis FBA, fluorescence read-out; inhibition, % at 1 µM; 360,000 tested, 2.3% active; in the data active = inhibition above about 27%
Target sequence (P9WQA3 whole entry, looked up): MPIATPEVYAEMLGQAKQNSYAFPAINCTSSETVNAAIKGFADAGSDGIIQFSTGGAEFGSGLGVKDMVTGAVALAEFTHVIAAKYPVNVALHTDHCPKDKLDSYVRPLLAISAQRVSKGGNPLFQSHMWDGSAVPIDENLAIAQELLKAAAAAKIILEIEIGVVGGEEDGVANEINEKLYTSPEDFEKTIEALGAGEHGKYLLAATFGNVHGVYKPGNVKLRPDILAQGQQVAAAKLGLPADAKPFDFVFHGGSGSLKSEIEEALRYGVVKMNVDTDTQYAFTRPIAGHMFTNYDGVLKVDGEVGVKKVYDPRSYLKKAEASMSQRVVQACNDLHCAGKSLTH
MazF activator = MazEF (E. coli) toxin RNase activation; P0AE70; FAM/BHQ RNA-DNA oligo cleavage fluorescence, 5 h; activation, % at 20 µM; 350,000 tested, 0.32% active; in the data active = activation above about 50%
Target sequence (P0AE70 whole entry, looked up): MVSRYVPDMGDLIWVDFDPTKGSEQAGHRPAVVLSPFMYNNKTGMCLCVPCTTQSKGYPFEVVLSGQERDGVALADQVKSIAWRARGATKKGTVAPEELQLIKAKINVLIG
Mtb betalactam = beta-lactam sensitization of Mtb H37Rv. M. tuberculosis H37Rv growth with meropenem, percent inhibition. inhibition, % at 25 µM. 330,000 tested, 0.27% active; call rule not given here;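 note: growth measured after seven days incubation then overnight dye step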
CCHFV vOTU inh = blocks the CCHF virus ovarian tumor domain protease; CCHFV vOTU protease, Pep-AMC fluorescence; inhibition, % at 11.5 µM; 370,000 tested, 0.55% active; AID 651958
Mtb FBA confirm = Mtb FBA inhibition, confirmed | shares compounds with FBA Mtb inh | purified M. tuberculosis FBA, fluorescence read-out | inhibition, % at 1 µM | 5,600 tested, 78% active | AID 651616; in the data active = inhibition above about 27%
GDH-TPI counter-2 = inhibits GDH-TPI coupling enzymes, flagging Mtb FBA hits; shares compounds with FBA Mtb inh; inhibition, % at 1 µM; 5,600 tested, 81% active; AID 652141; GDH-TPI coupled enzyme counterscreen, fluorescence; in the data active = inhibition above about 10%
Of the large screens only hits and unclear results are named; the others gave an inactive call (follow-up assays come after a bar, where shown). Cut-off read from the data, not from the text of the source, unless noted: active = inhibition above about 30%; inactive = the rest.

CCC(CO)Nc1ccn2nc(-c3cc(OC)c(OC)c(OC)c3)cc2n1 (stereo not given)	FBA Mtb inh 32 (no result: MazF activator, Mtb betalactam) | Mtb FBA confirm inactive | GDH-TPI counter-2 inactive
CCCc1cc(=O)oc2c(CN3CCOCC3)c(O)ccc12	none (no result: FBA Mtb inh)
O=C(Nc1ccc(F)cc1)OC1CC2CC1[C@H]1CCCCN1[C@H]2Cc1ccccc1 (stereo not given in full)	none (no result: GDH-TPI counter-1, FBA Mtb inh, MazF activator, Mtb betalactam)
CC(C)CSc1nnc(-c2ccco2)n1C	none (no result: GDH-TPI counter-1, FBA Mtb inh, MazF activator, Mtb betalactam)
COC(=O)[C@]12C[C@H](CC(=O)N3CCCCC3)C(=O)N(CCc3ccc(OC)c(OC)c3)C1=C[C@H](COCc1ccccc1)O[C@@H]2C	none (no result: GDH-TPI counter-1, FBA Mtb inh, MazF activator, Mtb betalactam)
C[C@]12c3[nH]c4cc(-c5ccco5)ccc4c3CCN1C(=O)[C@@H](CC(=O)NCc1ccco1)C[C@@H]2C(=O)N1CCCCC1	FBA Mtb inh 32 (no result: Mtb betalactam) | Mtb FBA confirm 117 | GDH-TPI counter-2 70
Cc1cccn2c(=O)c3cc(C(=O)NCCN4CCOCC4)c(=N)n(CCc4ccccc4)c3nc12	FBA Mtb inh 102 | Mtb FBA confirm 58 | GDH-TPI counter-2 55
Cc1cc(/C=N/NC(=O)Cn2c3ccccc3c(=O)c3ccccc32)c(C)n1-c1ccc(Cl)cc1	FBA Mtb inh 83 (no result: Mtb betalactam) | Mtb FBA confirm 144 | GDH-TPI counter-2 119
COc1ccc(N2C(=O)/C(=C/N(C)C)NC2=S)cc1	none
CCCc1cc(=O)oc2cc(C)cc(OCC(=O)NCC(O)c3ccccc3)c12 (stereo not given)	FBA Mtb inh 61 | Mtb FBA confirm 161 | GDH-TPI counter-2 151
CCCCOc1ccc(C(=O)NC2CCCCN(Cc3ccc(Cl)cc3)C2=O)cc1 (stereo not given)	none (no result: GDH-TPI counter-1, FBA Mtb inh, MazF activator, Mtb betalactam)
COCc1nc(-c2ccc(-c3ccccc3)nc2OC)no1	none
Cc1cc(NC(=O)c2cc(-c3ccc(C)c(C)c3)nc3ccccc23)no1	none
Cc1ccc(-c2cc(C(=O)Nc3cccnc3)c3ccccc3n2)s1	FBA Mtb inh 42 | Mtb FBA confirm 59 | GDH-TPI counter-2 43
COc1ccc(C2Nc3ccccc3C(=O)N2C2CCCCC2)cc1 (stereo not given)	FBA Mtb inh 85 | Mtb FBA confirm inactive | GDH-TPI counter-2 inactive
Cc1ccc(Oc2ccc(NC(=O)CSc3n[nH]c(N)n3)cc2)cc1	FBA Mtb inh 32 | Mtb FBA confirm inactive | GDH-TPI counter-2 inactive
Cc1n[nH]c(C)c1S(=O)(=O)NCCc1cccc(F)c1	none (no result: GDH-TPI counter-1, FBA Mtb inh, MazF activator, Mtb betalactam)
Cc1c(O)ccc2c(CN(C)Cc3ccccc3)cc(=O)oc12	FBA Mtb inh 47 | Mtb FBA confirm 56 | GDH-TPI counter-2 51
Cc1ccn2cc(-c3cnoc3C)nc2c1	FBA Mtb inh 31 | Mtb FBA confirm inactive | GDH-TPI counter-2 inactive
CCCN1C(=O)c2ccccc2NC1c1ccc(OC)c(CSc2ccccn2)c1 (stereo not given)	FBA Mtb inh 56 | Mtb FBA confirm 140 | GDH-TPI counter-2 105
CCn1cc(-c2cc(C(=O)O)c3ccccc3n2)cn1	FBA Mtb inh 54 | Mtb FBA confirm 60 | GDH-TPI counter-2 44
Cc1ccc(-c2cc(C(=O)NCc3ccccn3)c3ccccc3n2)cc1C	FBA Mtb inh 46 | Mtb FBA confirm 136 | GDH-TPI counter-2 94
COc1ccccc1CNc1nc(-c2ccccc2CO)c2sccc2n1	FBA Mtb inh 51 (no result: MazF activator, Mtb betalactam) | Mtb FBA confirm 130 | GDH-TPI counter-2 90
CC(=O)Nc1ccc(NC(=O)C2(C)Cc3c(-c4cccc(C(F)(F)F)c4)ccnc3O2)cc1 (stereo not given)	none (no result: MazF activator, Mtb betalactam)
C[C@H]1C2CC(OC(=O)Nc3ccc(F)cc3)C(C2)[C@H]2CCCCN21 (stereo not given in full)	none (no result: GDH-TPI counter-1, FBA Mtb inh, MazF activator, Mtb betalactam)
O=C(NCc1ccccc1)OC1CC2CC1[C@H]1CCCCN1C2 (stereo not given in full)	none (no result: GDH-TPI counter-1, FBA Mtb inh, MazF activator, Mtb betalactam)
CC(=O)Nc1sc(N/N=C/c2ccc(N(C)C)cc2)nc1-c1ccc(C)cc1	GDH-TPI counter-1 40, FBA Mtb inh 39 (no result: Mtb betalactam) | Mtb FBA confirm 132 | GDH-TPI counter-2 102
CC(C)Oc1ncnc2c1[nH]c1ccccc12	FBA Mtb inh 33 | Mtb FBA confirm 165 | GDH-TPI counter-2 130
CCOc1ccc(-n2c(SCC(=O)Nc3ccc4c(c3)OCCO4)nnc2-c2ccncc2)cc1	none (no result: GDH-TPI counter-1, FBA Mtb inh, MazF activator, Mtb betalactam)
COc1ccc(C2C(C#N)=C(N)OC3=C2C(=O)CC(C)(C)C3)cc1Cn1nc(C)c([N+](=O)[O-])c1C (stereo not given)	FBA Mtb inh 39 | Mtb FBA confirm 54 | GDH-TPI counter-2 47
O=S1(=O)CC(N2CCCC2)CN1 (stereo not given)	none (no result: GDH-TPI counter-1, FBA Mtb inh, MazF activator, Mtb betalactam)
Fc1ccccc1-c1nc(NCC2CC2)nc2ccsc12	FBA Mtb inh 42 (no result: MazF activator, Mtb betalactam) | Mtb FBA confirm 100 | GDH-TPI counter-2 84
O=C(N[C@H]1C[C@@H]2O[C@H](CO)CC[C@@H]2O[C@@H]1CCc1ccc(-c2cccnc2)cc1)c1cccc(F)c1	none (no result: GDH-TPI counter-1, FBA Mtb inh, MazF activator, Mtb betalactam)
COC(=O)[C@]12C[C@H](CC(=O)NCCCCc3ccccc3)C(=O)N(CCc3ccc(OC)c(OC)c3)C1=C[C@H](COCc1ccccc1)O[C@@H]2C	none (no result: GDH-TPI counter-1, FBA Mtb inh, MazF activator, Mtb betalactam)
CN(C(=O)C1CCN(c2cncnc2)CC1)C1CCCCC1	none (no result: GDH-TPI counter-1, FBA Mtb inh, MazF activator, Mtb betalactam)
COC(=O)c1ccc(/C=N/NC(=O)CC(=O)NC(C)C)cc1	none
CC(/C=C1\SC(=S)N(NC(=O)c2ccc(C)cc2)C1=O)=C\c1ccccc1	none (no result: CCHFV vOTU inh)
COc1ccc(-c2nc(C(=O)NCCCN3CCOCC3)cc3c2[nH]c2ccccc23)cc1OC	FBA Mtb inh 50 | Mtb FBA confirm 61 | GDH-TPI counter-2 46
CC(C)(C)NC(=O)C[C@H]1C[C@H](C(=O)N2CCOCC2)[C@@]2(C)c3[nH]c4cc(-c5ccco5)ccc4c3CCN2C1=O	FBA Mtb inh 31 (no result: Mtb betalactam, CCHFV vOTU inh) | Mtb FBA confirm 50 | GDH-TPI counter-2 45
COc1ccc(-n2c(SCC(=O)NCCCSC)nnc2-c2ccncc2)cc1	none (no result: GDH-TPI counter-1, FBA Mtb inh, MazF activator, Mtb betalactam)
Cc1cc(C)n2c(Br)c(CN3CCCC(C)C3)nc2n1 (stereo not given)	FBA Mtb inh 35 | Mtb FBA confirm 77 | GDH-TPI counter-2 58
COc1cccc2c1cc1c(=O)n(CC(=O)N3CCCC3)nc(C)n12	FBA Mtb inh 80 (no result: Mtb betalactam) | Mtb FBA confirm inactive | GDH-TPI counter-2 inactive
CCc1cc(=O)oc2cc(C)cc(OC(C)C(=O)NCc3ccncc3)c12 (stereo not given)	FBA Mtb inh 84 | Mtb FBA confirm inactive | GDH-TPI counter-2 inactive
COCCN1Cc2cc(C(=O)OC)c3c(c2C1=O)c1cc(F)ccc1n3C(=O)c1ccccc1	none (no result: GDH-TPI counter-1, FBA Mtb inh, MazF activator, Mtb betalactam)
Cc1cccc2ccccc12	none (no result: GDH-TPI counter-1, FBA Mtb inh, MazF activator, Mtb betalactam)
CCN(CC)C(=O)CC[C@H]1CC[C@]2(CCCN(S(=O)(=O)c3ccccc3)C2)O1	none (no result: GDH-TPI counter-1, FBA Mtb inh, MazF activator, Mtb betalactam)
COc1cc2c(c3ccccc13)CCCC2=O	FBA Mtb inh 110 (no result: Mtb betalactam) | Mtb FBA confirm 116 | GDH-TPI counter-2 91
CCc1cc(=O)oc2cc(C)cc(OCC(=O)N3CCC(C(=O)O)(c4ccccc4)CC3)c12	FBA Mtb inh 88 | Mtb FBA confirm inactive | GDH-TPI counter-2 inactive
CCOC(=O)Nc1ccc2c(COC(=O)CN(C)S(=O)(=O)c3ccc(C)cc3)cc(=O)oc2c1	FBA Mtb inh 79 | Mtb FBA confirm 41 | GDH-TPI counter-2 23
CC(C)(C)C(=O)OC12CCCN(C1)/C(=C/c1ccc(C#N)cc1)C2 (stereo not given)	none (no result: GDH-TPI counter-1, FBA Mtb inh, MazF activator, Mtb betalactam)
